PubChem BioAssay (NCATS)
Inconclusive results are not listed. Activity calls are given as the source filed them. Unless noted, calls come from the whole dose curve.

Assays:
[1] = target: Cytochrome P450 3A4 (Homo sapiens) (UniProt P08684); test: qHTS Assay for Inhibitors and Substrates of Cytochrome P450 3A4 (AID 884; active = well fitted curve in the direction sought with a large enough effect; an effect the other way counts as inactive or inconclusive; note: series mostly up to about 57 µM; % is set by controls: 0 for no effect and ±100 for the full control effect; nearly all actives have a fitted effect of over 50% in size)
Outline: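 20 nM human CYP3A4 with 25 uM Luciferin-PPXE (at KM) in 200 mM KPO4, preincubated 10 min with compound; NADPH regeneration started a 60 min RT reaction. Luciferin detected by luminescence, normalized to 57 uM ketoconazole as full inhibition.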

[2] = target: DNA dC->dU-editing enzyme APOBEC-3G (Homo sapiens) (UniProt Q9HC16); test: qHTS for inhibitors of Vif-A3G interactions: Validation (AID 588379; active = well fitted curve in the direction sought with a large enough effect; an effect the other way counts as inactive or inconclusive; note: 0% is about no effect)
Outline: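 HeLa cells stably expressing Vif and A3G-eYFP, 700 cells/well, incubated overnight at 37 deg C, then exposed to compound overnight at 37 deg C. Inhibition of Vif-mediated degradation read as increased yellow fluorescence (Ex 488/Em 500-530) by laser-scanning cytometry.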

[3] = target: Androgen receptor (Homo sapiens) (UniProt P10275); test: qHTS assay for small molecule agonists of androgen receptor signaling (AID 588515; active = well fitted curve in the direction sought with a large enough effect in the signal ratio, with a control signal flat; the % refers to the signal ratio; note: % is set by controls: 0 for no effect and ±100 for the full control effect); conditions: AR-UAS-bla HEK293, beta-lactamase ratio, agonist 16 h; activation: active compounds read high
Outline: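 EC50 and efficacy came from Hill fits of titrations (up to 92 uM) normalized to 30 nM R1881 as 100% and DMSO as 0%. Compound exposure was 16 h at 37 C on AR-UAS-bla HEK293 cells, with a 405/460/530 nm CCF4 fluorescence read.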

[4] = target: Androgen receptor (Homo sapiens) (UniProt P10275); test: qHTS assay for small molecule antagonists of androgen receptor signaling (AID 588516; active = well fitted curve in the direction sought with a large enough effect in the signal ratio, with a control signal flat, not every such curve was filed as active; the % refers to the signal ratio; note: % is set by controls: 0 for no effect and ±100 for the full control effect)
Outline: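 Compounds tested in titration against 10 nM R1881 in AR-responsive bla reporter HEK 293 cells; CCF4 fluorescence (460/530 nm) after 16 h exposure gave IC50 and efficacy.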

[5] = target: Bile acid receptor (Homo sapiens) (UniProt Q96RI1); test: qHTS assay for small molecule antagonists of farnesoid X receptor signaling (AID 588526); note: % is set by controls: 0 for no effect and ±100 for the full control effect
Outline: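 Concentration-response titrations were fitted to the Hill equation for half-maximal inhibition and maximal response, with data normalised to 50 uM chenodeoxycholic acid and DMSO control wells. Cells: FXR-UAS-bla HEK293T, dialyzed FBS.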

[6] = target: Glucocorticoid receptor (Homo sapiens) (UniProt P04150); test: qHTS assay for small molecule agonists of glucocorticoid receptor signaling (AID 588532; active = well fitted curve in the direction sought with a large enough effect in the signal ratio, with a control signal flat; the % refers to the signal ratio;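 note: 100% = dexamethasone at 0.1 µM and 0% = DMSO only wells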); conditions: HeLa MMTV-bla, beta-lactamase ratio, agonist, 18 h; active compounds read high; percent of dexamethasone control, DMSO zero
Outline: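 MMTV-bla HeLa, beta-lactamase reporter; medium with 1% charcoal/dextran-stripped FBS; cpds up to 92 uM, 18 h, 37 C; CCF4 readout 460/530 nm; Hill fit → EC50, efficacy vs 0.1 uM dexamethasone = 100%.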

[7] = target: Glucocorticoid receptor (Homo sapiens) (UniProt P04150); test: qHTS assay for small molecule antagonists of glucocorticoid receptor signaling (AID 588533; active = well fitted inhibition curve with a large enough effect in the signal ratio, with a control signal flat, not every such curve was filed as active; the % refers to the signal ratio;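 note: cells stimulated with 2 nM dexamethasone as agonist; % is set by controls: 0 for no effect and ±100 for the full control effect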)
Outline: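 Antagonist-mode qHTS: compound titrations added to GRE-bla HeLa cells, then dexamethasone 2 nM final; 18 h, 37 C. CCF4 FRET fluorescence normalized to dexamethasone and DMSO; IC50 from Hill fit.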

[8] = target: Peroxisome proliferator-activated receptor delta (Homo sapiens) (UniProt Q03181); test: qHTS assay for small molecule antagonists of peroxisome proliferator-activated receptor delta signaling (AID 588535; active = well fitted inhibition curve with a large enough effect in the signal ratio, with a control signal flat, not every such curve was filed as active; the % refers to the signal ratio)
Outline: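 GeneBLAzer PPAR-delta-UAS-bla HEK293T cells in medium with 2% charcoal/dextran FBS were preincubated 5 hrs at 37 C, then given compounds, incubated 18 hrs at 37 C, and read by CCF4 beta-lactamase fluorescence; IC50 from Hill fits.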

[9] = target: Peroxisome proliferator-activated receptor gamma (Homo sapiens) (UniProt P37231); test: qHTS assay for small molecule agonists of peroxisome proliferator-activated receptor gamma signaling (AID 588536; active = well fitted curve in the direction sought with a large enough effect in the signal ratio, with a control signal flat, not every such curve was filed as active; the % refers to the signal ratio;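 note: 0% = DMSO basal wells and 100% = rosiglitazone at 2 µM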)
Outline: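 Test agents, titrated, stimulated HEK293 UAS-bla cells overnight (16 h, 37 C). Substrate CCF4 was then added for two hours at room temperature before fluorescence reading.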

[10] = target: Peroxisome proliferator-activated receptor gamma (Homo sapiens) (UniProt P37231); test: qHTS assay for small molecule antagonists of peroxisome proliferator-activated receptor gamma signaling (AID 588537; active = well fitted inhibition curve with a large enough effect in the signal ratio, with a control signal flat, not every such curve was filed as active; the % refers to the signal ratio;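 note: reporter cells co-stimulated with 50 nM rosiglitazone agonist during compound treatment; % of control where 0% means no effect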)
Outline: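 PPAR-gamma-UAS-bla HEK293 cells (3000/well, 1% charcoal/dextran-stripped FBS) were preincubated 6-6.5 h at 37 C, given titrated compounds, then stimulated with 50 nM rosiglitazone for 16 h. Beta-lactamase activity was read with CCF4 dye; IC50 came from Hill fits.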

[11] = qHTS assay for small molecule agonists of the antioxidant response element (ARE) signaling pathway (AID 651741; active = well fitted activation curve with a large enough effect in the signal ratio; the % refers to the signal ratio; note: % of control where 0% means no effect)
Outline: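 ARE-bla HepG2 cells (beta-lactamase reporter under ARE control) were plated at 2,000 cells/well, preincubated 5 h at 37 C/5% CO2, then treated with DMSO-dissolved compounds for 16 h at 37 C; LiveBLAzer B/G FRET substrate added, fluorescence read after 2 h at room temperature.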

[12] = qHTS assay for small molecule activators of the p53 signaling pathway (AID 651743; active = well fitted activation curve with a large enough effect in the signal ratio, not every such curve was filed as active; the % refers to the signal ratio; note: series mostly up to about 92 µM; % of control where 0% means no effect); conditions: HCT-116 p53RE-bla, beta-lactamase FRET ratio, 16 h; activation: active compounds read high
Outline: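 p53RE-bla HCT-116 cells with a stably integrated beta-lactamase reporter under p53 response elements were plated, rested 5 hours at 37 C/5% CO2, then exposed to compounds in DMSO for 16 hours at 37 C. LiveBLAzer B/G FRET substrate was read after 2 hours at room temperature.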

[13] = target: Cytochrome P450 3A4 (Homo sapiens) (UniProt P08684); test: qHTS Assay for Activators of Cytochrome P450 3A4 (AID 885; active = well fitted curve in the direction sought with a large enough effect; an effect the other way counts as inactive or inconclusive; note: nearly all actives have a fitted effect of over 65% in size)
Outline: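 Steps: enzyme/substrate mix dispensed; compound added, 10 min RT; NADPH regeneration solution added, 60 min RT; luciferin detection buffer stops reaction; 20 min later luminescence measured.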

Chain of DNA dC->dU-editing enzyme APOBEC-3G (Homo sapiens) (Q9HC16 whole entry, looked up): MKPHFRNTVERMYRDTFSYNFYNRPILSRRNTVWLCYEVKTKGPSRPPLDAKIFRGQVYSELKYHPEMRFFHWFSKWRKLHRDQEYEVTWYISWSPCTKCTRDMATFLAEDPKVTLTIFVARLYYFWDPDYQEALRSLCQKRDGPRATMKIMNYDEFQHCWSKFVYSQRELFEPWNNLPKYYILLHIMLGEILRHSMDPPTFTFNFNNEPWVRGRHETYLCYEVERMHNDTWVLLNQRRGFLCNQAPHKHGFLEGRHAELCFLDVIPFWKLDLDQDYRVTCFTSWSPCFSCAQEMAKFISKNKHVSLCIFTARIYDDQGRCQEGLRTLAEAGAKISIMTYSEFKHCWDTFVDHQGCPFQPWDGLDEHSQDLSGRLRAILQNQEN
Chain of Glucocorticoid receptor (Homo sapiens) (P04150 whole entry, looked up): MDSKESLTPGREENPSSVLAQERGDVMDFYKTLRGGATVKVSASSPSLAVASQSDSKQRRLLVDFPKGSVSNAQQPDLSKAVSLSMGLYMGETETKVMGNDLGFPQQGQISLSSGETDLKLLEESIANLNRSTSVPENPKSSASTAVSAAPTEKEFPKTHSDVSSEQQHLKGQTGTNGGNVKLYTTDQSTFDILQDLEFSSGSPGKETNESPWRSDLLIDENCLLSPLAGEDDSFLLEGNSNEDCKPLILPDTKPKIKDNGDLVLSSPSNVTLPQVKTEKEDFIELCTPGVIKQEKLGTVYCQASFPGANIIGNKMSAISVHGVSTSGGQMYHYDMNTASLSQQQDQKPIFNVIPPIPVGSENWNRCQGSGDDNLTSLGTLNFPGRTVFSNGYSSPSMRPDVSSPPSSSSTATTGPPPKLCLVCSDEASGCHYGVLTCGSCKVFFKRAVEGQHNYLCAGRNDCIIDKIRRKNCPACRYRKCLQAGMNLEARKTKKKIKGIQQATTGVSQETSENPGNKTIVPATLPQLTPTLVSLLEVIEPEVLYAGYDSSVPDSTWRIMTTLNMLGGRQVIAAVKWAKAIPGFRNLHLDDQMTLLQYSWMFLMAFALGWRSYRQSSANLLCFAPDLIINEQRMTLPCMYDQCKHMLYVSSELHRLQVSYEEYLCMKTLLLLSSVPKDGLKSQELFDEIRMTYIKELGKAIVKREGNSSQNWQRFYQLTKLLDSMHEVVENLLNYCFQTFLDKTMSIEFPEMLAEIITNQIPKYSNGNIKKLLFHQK
Chain of Androgen receptor (Homo sapiens) (P10275 whole entry, looked up): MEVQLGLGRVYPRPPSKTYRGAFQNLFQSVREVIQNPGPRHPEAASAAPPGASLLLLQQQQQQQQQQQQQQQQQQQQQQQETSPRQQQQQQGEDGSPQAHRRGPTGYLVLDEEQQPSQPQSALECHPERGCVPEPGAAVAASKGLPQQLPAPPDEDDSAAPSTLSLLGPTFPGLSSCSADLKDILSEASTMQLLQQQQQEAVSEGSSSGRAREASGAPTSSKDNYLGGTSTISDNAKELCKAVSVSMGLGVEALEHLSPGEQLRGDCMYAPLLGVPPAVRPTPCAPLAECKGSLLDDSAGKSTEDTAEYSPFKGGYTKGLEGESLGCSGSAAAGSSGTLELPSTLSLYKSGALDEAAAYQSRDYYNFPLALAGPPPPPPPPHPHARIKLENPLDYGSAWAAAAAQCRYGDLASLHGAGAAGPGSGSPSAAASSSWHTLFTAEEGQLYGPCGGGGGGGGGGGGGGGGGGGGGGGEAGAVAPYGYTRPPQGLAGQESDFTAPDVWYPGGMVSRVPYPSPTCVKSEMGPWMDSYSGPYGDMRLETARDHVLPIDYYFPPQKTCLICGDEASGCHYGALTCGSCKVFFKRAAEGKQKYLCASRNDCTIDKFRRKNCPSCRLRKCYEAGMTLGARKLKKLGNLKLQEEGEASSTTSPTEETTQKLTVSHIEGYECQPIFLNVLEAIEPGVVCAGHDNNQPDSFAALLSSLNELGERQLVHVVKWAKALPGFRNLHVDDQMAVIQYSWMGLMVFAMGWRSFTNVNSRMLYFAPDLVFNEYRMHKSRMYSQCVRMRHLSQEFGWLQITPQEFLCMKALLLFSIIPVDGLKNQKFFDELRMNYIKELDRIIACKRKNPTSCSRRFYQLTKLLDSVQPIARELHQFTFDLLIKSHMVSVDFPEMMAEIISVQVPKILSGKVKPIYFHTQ
Chain of Cytochrome P450 3A4 (Homo sapiens) (P08684 whole entry, looked up): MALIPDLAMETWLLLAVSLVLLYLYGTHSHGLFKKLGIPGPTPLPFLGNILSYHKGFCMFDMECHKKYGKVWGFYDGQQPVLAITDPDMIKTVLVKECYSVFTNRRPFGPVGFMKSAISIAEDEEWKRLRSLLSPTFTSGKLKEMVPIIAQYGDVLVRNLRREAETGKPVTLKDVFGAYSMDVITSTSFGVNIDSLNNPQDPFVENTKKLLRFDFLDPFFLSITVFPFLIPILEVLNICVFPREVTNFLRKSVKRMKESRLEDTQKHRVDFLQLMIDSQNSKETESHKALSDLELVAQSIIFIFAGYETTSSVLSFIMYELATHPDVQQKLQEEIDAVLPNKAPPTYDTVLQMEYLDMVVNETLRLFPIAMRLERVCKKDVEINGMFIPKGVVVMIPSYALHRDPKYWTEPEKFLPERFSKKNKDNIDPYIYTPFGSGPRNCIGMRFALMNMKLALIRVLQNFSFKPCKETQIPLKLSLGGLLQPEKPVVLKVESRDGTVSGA
Chain of Peroxisome proliferator-activated receptor gamma (Homo sapiens) (P37231 whole entry, looked up): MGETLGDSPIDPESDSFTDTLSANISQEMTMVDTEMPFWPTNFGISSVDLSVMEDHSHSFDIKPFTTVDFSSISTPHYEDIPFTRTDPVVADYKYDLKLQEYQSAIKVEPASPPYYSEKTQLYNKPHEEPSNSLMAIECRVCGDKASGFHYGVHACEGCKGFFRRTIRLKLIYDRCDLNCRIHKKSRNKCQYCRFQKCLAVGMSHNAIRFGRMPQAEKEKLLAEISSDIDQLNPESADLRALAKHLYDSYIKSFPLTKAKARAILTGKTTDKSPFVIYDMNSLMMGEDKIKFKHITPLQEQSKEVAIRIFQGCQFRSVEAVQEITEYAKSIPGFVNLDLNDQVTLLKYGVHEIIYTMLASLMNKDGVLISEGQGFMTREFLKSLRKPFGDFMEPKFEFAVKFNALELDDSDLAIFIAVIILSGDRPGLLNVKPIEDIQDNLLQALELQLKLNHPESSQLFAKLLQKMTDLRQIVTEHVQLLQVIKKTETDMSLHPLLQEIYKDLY
Chain of Bile acid receptor (Homo sapiens) (Q96RI1 whole entry, looked up): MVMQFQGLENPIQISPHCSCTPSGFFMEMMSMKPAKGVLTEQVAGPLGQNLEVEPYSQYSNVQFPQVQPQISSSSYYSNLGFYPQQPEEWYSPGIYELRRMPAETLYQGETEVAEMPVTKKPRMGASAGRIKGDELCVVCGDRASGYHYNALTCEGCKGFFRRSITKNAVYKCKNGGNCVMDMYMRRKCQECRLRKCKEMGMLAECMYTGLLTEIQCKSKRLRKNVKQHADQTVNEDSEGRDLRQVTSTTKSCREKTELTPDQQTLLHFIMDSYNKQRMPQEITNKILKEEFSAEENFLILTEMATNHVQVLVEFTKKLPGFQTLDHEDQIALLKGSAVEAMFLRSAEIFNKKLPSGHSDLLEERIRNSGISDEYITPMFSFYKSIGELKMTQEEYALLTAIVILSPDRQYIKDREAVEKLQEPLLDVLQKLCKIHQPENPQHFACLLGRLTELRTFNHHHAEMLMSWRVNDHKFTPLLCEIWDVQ
Chain of Peroxisome proliferator-activated receptor delta (Homo sapiens) (Q03181 whole entry, looked up): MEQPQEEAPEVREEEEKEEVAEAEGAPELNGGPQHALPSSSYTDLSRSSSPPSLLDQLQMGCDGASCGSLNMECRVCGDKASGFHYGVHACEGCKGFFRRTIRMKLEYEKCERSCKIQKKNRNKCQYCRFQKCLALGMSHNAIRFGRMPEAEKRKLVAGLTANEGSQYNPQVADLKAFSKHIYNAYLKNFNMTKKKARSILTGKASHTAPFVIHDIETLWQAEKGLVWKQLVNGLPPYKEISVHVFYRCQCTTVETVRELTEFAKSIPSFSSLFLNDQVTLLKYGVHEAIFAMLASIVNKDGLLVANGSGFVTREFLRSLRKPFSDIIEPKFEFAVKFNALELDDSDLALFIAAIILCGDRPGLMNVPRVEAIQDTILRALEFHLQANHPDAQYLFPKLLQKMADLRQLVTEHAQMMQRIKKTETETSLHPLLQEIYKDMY

O=c1c(O)c(-c2ccc(O)c(O)c2)oc2c(OC[C@@H]3O[C@@H](O)[C@@H](O)[C@H](O)[C@H]3O)c(O)cc(O)c12
inactive: Potency [1] | Potency [2]

Cc1ccc(C(=O)c2ccccc2)cc1
inactive: activation [3] 1.33% | outcome [4] | Potency [5] | activation [6] 2.58% | Potency [7] | Potency [8] | outcome [9] | Potency [10] | Potency [11] | activation [12] 3.79%

CCCCC(CC)C(=O)OCCOCCOCCOC(=O)C(CC)CCCC (stereo unspecified)
inactive: activation [3] 6.77% | outcome [4] | activation [6] -10% | Potency [7] | outcome [9] | Potency [11] | activation [12] 0.679%

O=c1[nH]c(=O)c2[nH]cnc2[nH]1
inactive: activation [3] 2.45% | outcome [4] | activation [6] 3.26% | Potency [7] | Potency [8] | Potency [10] | Potency [11] | activation [12] 4.14%

O=C(O)c1ccc(C(=O)O)c(C(=O)O)c1
inactive: activation [3] -3.3% | outcome [4] | activation [6] -1.87% | Potency [8] | Potency [10]

COC(=O)c1c(Cl)nn(C)c1S(=O)(=O)NC(=O)Nc1nc(OC)cc(OC)n1
inactive: activation [3] 5.65% | outcome [4] | Potency [5] | activation [6] -2.96% | Potency [7] | Potency [8] | outcome [9] | Potency [10] | activation [12] -0.555%

CC1(C)CC[C@]2(C(=O)O)CC[C@]3(C)C(=CCC4[C@@]5(C)CC[C@H](O)C(C)(C)C5[C@H](O)C[C@]43C)C2C1 (stereo partly specified)
inactive: Potency [13] | Potency [2]

CCSC(=O)N(CC(C)C)CC(C)C
inactive: activation [3] 3.31% | outcome [4] | activation [6] -2.35% | Potency [8] | outcome [9] | Potency [11] | activation [12] -3.92%

NN(c1ccccc1)c1ccccc1
inactive: activation [3] 8.8% | outcome [4] | Potency [5] | activation [6] -3.55% | Potency [8] | outcome [9] | Potency [10] | activation [12] -3.49%

CCCCOC(=O)c1ccccc1
inactive: activation [3] 0.383% | outcome [4] | activation [6] -8.22% | Potency [7] | Potency [11] | activation [12] -4.18%

CC(=O)[C@@H]1[C@H]2[C@H](C(=O)[C@H]3OC[C@@H]2O3)[C@H]2C=Cc3ccccc3N21
inactive: Potency [13] | Potency [2]

CCCC/C=C\CCCCCCCCO
inactive: activation [3] 1.62% | outcome [4] | Potency [5] | Potency [8] | outcome [9] | Potency [10] | Potency [11] | activation [12] 0.706%

COC(=O)c1cccc(C(=O)OC)c1
inactive: activation [3] -4.83% | outcome [4] | Potency [8] | outcome [9] | Potency [10] | activation [12] 2.13%

CC(C)c1ccc2cc(C(C)C)ccc2c1
inactive: activation [3] -3.98% | outcome [4] | activation [6] -1.13% | Potency [10]

CCCCCCCC[Si](Cl)(Cl)Cl
inactive: activation [3] 3.85% | outcome [4] | Potency [5] | activation [6] -0.511% | Potency [7] | Potency [8] | outcome [9] | Potency [10] | activation [12] 0.514%

C[Si](Cl)(Cl)c1ccccc1
inactive: activation [3] 5.21% | outcome [4] | Potency [5] | activation [6] 17.8% | Potency [7] | Potency [8] | activation [12] -1.52%

COC(=O)c1ccccc1S(=O)(=O)NC(=O)Nc1nc(OC(F)F)cc(OC(F)F)n1
inactive: activation [3] -5.06% | outcome [4] | Potency [5] | activation [6] -5.76% | Potency [7] | Potency [8] | outcome [9] | Potency [10] | Potency [11] | activation [12] -4.45%

CC(=O)c1c(O)c(C)c(O)c2c1OC1=CC(=O)C(C(C)=O)C(=O)[C@@]12C (stereo partly specified)
inactive: Potency [13] | Potency [2]

CCCCCCCCCCCCCCCCCCN
inactive: activation [3] -9.22% | outcome [4] | activation [6] -6.46% | Potency [7] | activation [12] -1.5%

CC[C@@H]1CN2CCc3cc(OC)c(OC)cc3[C@@H]2C[C@@H]1C[C@H]1NCCc2cc(OC)c(OC)cc21
inactive: Potency [13] | Potency [2]

C[Si](Cl)(Cl)[Si](C)(Cl)Cl
inactive: activation [3] 0.564% | outcome [4] | activation [6] -3.8% | Potency [7] | Potency [8] | Potency [10] | Potency [11]

C=Cc1ccc(P(c2ccccc2)c2ccccc2)cc1
inactive: activation [3] 8.38% | outcome [4] | Potency [5] | activation [6] -2.27% | Potency [7] | Potency [8] | outcome [9] | Potency [10] | Potency [11]

Nc1cc(Cl)nc(C(=O)O)c1Cl
inactive: activation [3] 6.83% | outcome [4] | Potency [5] | activation [6] -6.13% | Potency [7] | outcome [9] | Potency [10] | Potency [11] | activation [12] 1.21%

CCCCCCCCCCCCCCN
inactive: activation [3] 2.33% | outcome [4] | Potency [5] | activation [6] -4.59% | Potency [7] | Potency [8] | outcome [9] | Potency [10] | Potency [11] | activation [12] 2.13%

CC(Cl)(Cl)C(=O)OCCOc1cc(Cl)c(Cl)cc1Cl
inactive: activation [3] 2.7% | outcome [4] | Potency [5] | activation [6] -10.3% | Potency [7] | Potency [8] | Potency [10] | activation [12] -0.345%

CNc1nc(=O)n(C2CCCCC2)c(=O)n1C
inactive: activation [3] -4.83% | outcome [4] | Potency [5] | activation [6] -5.96% | Potency [7] | Potency [8] | Potency [10] | Potency [11] | activation [12] 0.353%
